PPARg SRC-2 ag = agonists of PPARg-SRC-2 recruitment, primary screen, biochemical, HTS; activation, % at 8 µM; Peroxisome proliferator-activated receptor gamma (Homo sapiens), P37231; PPARgamma LBD-SRC-2 recruitment; actives 0.34% (n = 200,000); in the data active = activation above about 22%;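 note: 0% = vehicle and 100% = reference agonist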
Target sequence (P37231 whole entry, looked up, the tested form may be a part): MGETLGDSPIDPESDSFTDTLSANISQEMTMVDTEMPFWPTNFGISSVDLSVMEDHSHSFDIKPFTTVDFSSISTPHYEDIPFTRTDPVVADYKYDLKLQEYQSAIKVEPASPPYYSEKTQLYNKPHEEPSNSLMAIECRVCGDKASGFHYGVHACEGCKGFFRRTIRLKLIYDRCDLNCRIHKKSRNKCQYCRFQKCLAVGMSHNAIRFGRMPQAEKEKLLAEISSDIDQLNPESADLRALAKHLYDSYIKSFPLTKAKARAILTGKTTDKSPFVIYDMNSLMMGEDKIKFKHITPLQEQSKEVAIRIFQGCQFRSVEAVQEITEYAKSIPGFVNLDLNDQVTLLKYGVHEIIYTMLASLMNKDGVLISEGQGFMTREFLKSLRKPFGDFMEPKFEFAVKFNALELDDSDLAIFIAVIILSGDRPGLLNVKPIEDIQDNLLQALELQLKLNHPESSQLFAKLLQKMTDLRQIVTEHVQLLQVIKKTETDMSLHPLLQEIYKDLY
PPARg SRC3 recr = PPARgamma agonists recruiting SRC-3 coactivator, primary screen, biochemical; Peroxisome proliferator-activated receptor gamma (Homo sapiens), P37231; biochemical PPARgamma/SRC-3 coactivator recruitment assay; activation, % at 8 µM; actives 0.26% (n = 200,000); AID 731, 2007; in the data active = activation above about 23%;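 note: 0% = DMSO and 100% = reference agonist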
SRC2 TRFRET art = TR-FRET signal artefacts, primary screen, artefact control for PPARgamma SRC-2 agonist project, biochemical. TR-FRET artefact counter-screen; hits give high values. actives 0.4% (n = 200,000). TR-FRET ratio at 8 µM
SRC3 TRFRET art = TR-FRET detection interference compounds, artefact control for PPARgamma SRC-3 recruitment agonists, biochemical, TR-FRET ratio. TR-FRET artefact counter-screen, PPARgamma/SRC-3 format; hits give high values. TR-FRET ratio at 8 µM. actives 0.39% (n = 99,000). AID 1048, 2008
SRC1 TRFRET art = TR-FRET detection interference compounds, primary screen, artefact control for PPARgamma SRC-1 recruitment agonists, biochemical, TR-FRET emission ratio. actives 0.34% (n = 99,000). TR-FRET detection artefact counter-screen; hits give high values. TR-FRET ratio at 8 µM; in the data active = TR-FRET ratio above about 2300
PPARg SRC1 recr = PPARgamma agonists recruiting SRC-1 coactivator, primary screen, biochemical; PPARgamma-SRC-1 coactivator recruitment biochemical assay; activation, % at 8 µM; actives 0.41% (n = 200,000); AID 631, 2007; in the data active = activation above about 19%;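 note: 0% = DMSO and 100% = reference agonist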
PPARg SRC2 ag = agonists of PPARgamma SRC-2 coactivator recruitment, confirmation, biochemical, HTS. activation, % at 8 µM. biochemical SRC-2 recruitment by PPARgamma. shares compounds with PPARg SRC3 recr. actives 52% (n = 790); in the data active = activation above about 22%;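 note: 0% = vehicle alone and 100% = reference agonist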
PPARg SRC1 conf = PPARgamma agonists recruiting SRC-1 coactivator, confirmation, biochemical. AID 1300, 2008. activation, % at 8 µM. shares compounds with PPARg SRC3 recr. PPARgamma–SRC-1 coactivator recruitment biochemical assay. actives 43% (n = 790); in the data active = activation above about 20%;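 note: 0% = vehicle wells and 100% = reference agonist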
PPARg SRC3 ag = PPARgamma-driven SRC-3 coactivator recruitment agonists, confirmation, biochemical. activation, % at 8 µM. shares compounds with PPARg SRC3 recr. actives 29% (n = 790). biochemical PPARgamma-SRC-3 coactivator recruitment, agonist mode; in the data active = activation above about 24%;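 note: 0% = vehicle wells and 100% = reference agonist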
* hit, by the source's call; . = no result given. Most compounds without a hit are left out; they make up all but 0.9% or so of the library. Cut-off read from the data, not from the text of the source, unless noted: active = TR-FRET ratio above about 2000; inactive = the rest.

SMILES | PPARg SRC-2 ag | PPARg SRC3 recr | SRC2 TRFRET art | SRC3 TRFRET art | SRC1 TRFRET art | PPARg SRC1 recr | PPARg SRC2 ag | PPARg SRC1 conf | PPARg SRC3 ag
Cc1ccc(NC(=O)CSc2nc3ccccc3c3nc(CCc4c(C)n[nH]c4C)nn23)cc1F | 6.5 | 21.8 | 1631 | . | . | 24.7* | 1.8 | -1.1 | 2.2
CCOC(=O)C1CCCN(C(=O)C2c3ccccc3Oc3ccccc32)C1 (stereo not drawn) | -16.7 | -5.7 | 1494 | . | . | 1.5 | . | . | .
c1ccc(Sc2ncnc3c2oc2ccccc23)nc1 | 15.3 | 6.6 | 1640 | . | . | 2.2 | . | . | .
CNC(=S)N1N=C(c2ccc(Br)cc2)CC1c1ccc(Br)cc1 (stereo not drawn) | 28.4* | 50.8* | 3230* | . | . | 30.0* | 47.3* | 37.4* | 28.0*
CCn1c(=S)[nH]c2c(c1=O)C(C)(C)Cc1ccccc1-2 | 32.9* | 28.4* | 2673* | 2752* | 3374* | 44.1* | 35.5* | 22.9* | 24.5*
O=C(O)CSc1ncnc2c1oc1ccccc12 | 26.2* | 23.8 | 1845 | . | . | 19.3* | 18.4 | 13.0 | 11.2
CCCCNC(=O)CSc1nc(CCC)nc2ccccc12 | 5.9 | 30.7* | 1519 | 1690 | 2029 | 30.7* | 15.1 | 23.8* | 14.0
CCOc1ccc(S(=O)(=O)Nc2ccccc2C(=O)NCc2ccco2)cc1 | 5.0 | 10.3 | 1630 | . | . | 8.8 | . | . | .
COc1ccc(-c2nn(-c3ccccc3)cc2CO)cc1OC | 0.5 | -0.8 | 1676 | 1773 | 1948 | 6.5 | . | . | .
CCOC(=O)CSc1nc(N)c(C(=O)Nc2ccc(N(C)C)cc2)s1 | 10.4 | 4.2 | 1889 | . | . | 21.9* | 7.2 | 10.6 | 5.9
CCCCNC(=S)NNC(=O)c1nn(C)c(C)c1Cl | -1.2 | -8.3 | 1361 | . | . | 5.2 | . | . | .
C=CCn1c(=O)c2ccccc2n2c(SCc3nc(N)nc(Nc4ccccc4C)n3)nnc12 | 5.2 | 7.5 | 1648 | . | . | 21.7* | . | . | .
Cc1ccc(SCC(=O)NCCSCc2ccccc2)cc1 | 7.7 | -1.7 | 1442 | 1654 | 1628 | -3.1 | . | . | .
COc1cc(NC(=O)c2cc3c(=O)n(C)c4ccccc4c3n2C)cc(OC)c1OC | 11.2 | 28.4* | 1684 | . | . | 22.1* | 7.0 | 5.3 | 3.6
Cc1ccc(C(C)NC(=O)/C(C#N)=C\c2c(C)[nH]c3ccccc23)cc1 (stereo not drawn) | 9.8 | 4.5 | 1569 | . | . | 19.1* | 5.5 | 16.6 | 14.4
Clc1ccc(-c2ccc(-c3nn4c(-c5ccco5)nnc4s3)o2)cc1 | 4.6 | -6.5 | 1589 | . | . | 9.7 | . | . | .
CC(C)Sc1oc(-c2ccco2)nc1S(=O)(=O)c1ccccc1 | 46.2* | 27.7* | 2119* | . | . | 18.7* | 55.0* | 46.1* | 34.8*
Cc1ccc(C(C(=O)NCc2ccco2)N(CCc2ccccc2)C(=O)Cn2nnc3ccccc32)o1 (stereo not drawn) | 15.6 | 32.4* | 1653 | 1671 | 1885 | 7.8 | 11.8 | 4.7 | 15.8
O=C(OCn1ncc(Br)c(Br)c1=O)c1ccc(F)cc1 | 37.3* | 43.7* | 2296* | . | . | 22.2* | 43.3* | 29.3* | 30.6*
Cc1cc(C)cc(NC(=O)CCc2nc3ccccc3[nH]2)c1 | 4.6 | 6.7 | 1634 | . | . | 8.2 | . | . | .
CCOC(=O)CSc1nnc(-c2cccs2)n1-c1ccccc1 | 6.4 | 5.8 | 1676 | . | . | 6.5 | . | . | .
COc1cc(/C=N/Nc2nc3ccccc3[nH]2)ccc1O | 8.9 | 14.2 | 1560 | 1195 | 2030 | 6.9 | . | . | .
Cc1cc(C)nc(/N=c2/ssnc2Cl)c1 | -3.5 | 27.9* | 1451 | . | . | 8.6 | . | . | .
Cc1ccc2nsnc2c1NS(=O)(=O)c1c(C)ccc2nsnc12 | -3.2 | 12.4 | 1392 | . | . | 4.0 | . | . | .
CC(=O)c1sc(NC(=O)C(C)C)nc1C | 81.0* | 83.2* | 3308* | . | . | 58.7* | 54.4* | 36.7* | 38.9*
SMILES | PPARg SRC-2 ag | PPARg SRC3 recr | SRC2 TRFRET art | SRC3 TRFRET art | SRC1 TRFRET art | PPARg SRC1 recr | PPARg SRC2 ag | PPARg SRC1 conf | PPARg SRC3 ag
O=C(Cc1cccc2ccccc12)N/N=C/c1ccc(F)cc1 | -4.5 | -1.0 | 1402 | . | . | -2.6 | . | . | .
CCOC(=O)/C=C/C(=O)Nc1cccc([N+](=O)[O-])c1 | -6.8 | -0.8 | 1444 | 1446 | 1998 | -14.5 | . | . | .
Cc1cccc(-n2c(=S)[nH]c3sc4c(c3c2=O)CCc2ccccc2-4)c1 | 36.1* | 20.8 | 2315* | 2699* | 2821* | 25.9* | 33.9* | 22.2* | 24.2*
COc1ccc2c(c1)OC(c1ccccc1)(C(F)(F)F)NC2=O (stereo not drawn) | -0.2 | 0.4 | 1361 | 1651 | 1743 | -3.8 | . | . | .
C=CCCCCCCCC(=O)OC | 13.5 | 5.2 | 1655 | 1763 | 1995 | 22.4* | 4.6 | 3.6 | 2.2
Cc1cc(C)n2nc(SCC(=O)N(C)c3c(N)n(Cc4ccccc4)c(=O)[nH]c3=O)nc2n1 | 7.8 | 7.1 | 1721 | 1588 | 1728 | -1.9 | . | . | .
O=C(Nc1ccncc1)c1cncc(Br)c1 | 4.8 | 19.0 | 1683 | . | . | 11.9 | . | . | .
CCn1c(=O)c(=O)[nH]c2cc(C(=O)Nc3ccc(S(=O)(=O)N4CCCC4)cc3)ccc21 | 10.5 | 26.2* | 1683 | . | . | 12.8 | 2.8 | 4.7 | 3.5
CCn1c(=O)c(=O)[nH]c2cc(C(=O)NC3CC3)ccc21 | 1.6 | 0.2 | 1462 | 1661 | 1982 | 2.8 | . | . | .
Cc1ccc(N=c2ssnc2Cl)cc1 | 1.6 | 7.9 | 1546 | . | . | -0.2 | . | . | .
Cn1c(=O)cc(SCC(=O)N2CCN(c3ccccc3)CC2)c2ccccc21 | 46.6* | 40.4* | 2466* | . | . | 33.7* | 40.0* | 27.6* | 28.9*
CN(C)c1ccc(-c2ccccc2)nn1 | 7.7 | -6.0 | 1593 | . | . | 1.7 | . | . | .
COc1ccc2[nH]c3c(=S)nc[nH]c3c2c1 | 33.6* | 23.2* | 2492* | 2527* | 2593* | 26.4* | 16.2 | 8.3 | 12.2
CCOc1ccc(CCNC(=O)CSc2cc(=O)n(C)c3ccccc23)cc1OCC | 25.6* | 12.1 | 2107* | 1967 | 2625* | 25.7* | 31.0* | 18.3 | 19.0
CCN(CC)C(=O)CSc1nnc(CCN)o1 | 8.4 | 7.0 | 1648 | 1485 | 1816 | 0.2 | . | . | .
O=C(Cc1ccccc1)NCc1ccc2c(c1)OCO2 | -1.4 | -6.5 | 1270 | . | . | -0.4 | . | . | .
CCOc1ccc(Br)cc1/C=N/O | -2.6 | -0.4 | 1373 | . | . | -2.9 | . | . | .

Screening results as filed in PubChem BioAssay.
